PubChem BioAssay AID493244 (The Scripps Research Institute Molecular Screening Center, 2011)
The campaign covered roughly 340,000 compounds. About 390 (0.11%) were called active.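 The calls were made as follows: active = inhibition above the mean inhibition of all tested compounds plus 3 SD (cut at about 17% in these data); inactive = the rest.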 The full list was thinned out, with actives kept by preference.

biological target: Troponin I, cardiac muscle (Homo sapiens) + Troponin T, cardiac muscle (Homo sapiens) + Troponin C, slow skeletal and cardiac muscles (Homo sapiens) (UniProt P19429+P45379+P63316); assay: cardiac RTF calcium sensitivity inhibitors, primary screen, biochemical, IANBD-TnC fluorescence, EC70 calcium (AID 493244); details: IANBD-labeled cardiac RTF, Ca2+ fluorescence; at 7.15 µM; hits give high values;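 also: assay run at fixed EC70 calcium of 1.6 mM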

| Compound | inhibition |
| --- | --- |
| Cc1ccc(-c2nc3ccccc3c(=O)n2-c2ccc(Br)cn2)cc1 | -6.33% (inactive) |
| COc1ccc2c(c1O)-c1cccc3c1[C@@H](C2)N(C)CC3 | 4.82% (inactive) |
| COC1=C[C@@H]2[C@@H]3Cc4ccc(OC)c(O)c4[C@]2(CCN3C)CC1=O | 19.3% (active) |
| COC(=O)C1=C(c2ccccc2)C[C@@H]2CC[C@H]1N2C(=O)N1CCCCC1 | 4.81% (inactive) |
| COc1ccc2c(c1)[C@]13CCCCC1C(C2)N(C)CC3 (stereo not given in full) | -1.69% (inactive) |
